In PubChem BioAssay AID743060 (The Scripps Research Institute Molecular Screening Center, 2013):

test: inhibitors of T. brucei MetRS aminoacylation, late-stage follow-up, biochemical, radioactivity, round 1 (AID 743060); details: purified enzyme, radiolabel aminoacylation, scintillation, 2 h; at 10 µM; stronger effect = higher value

| SMILES | inhibition [%] |
| --- | --- |
| O=C(NCc1nc2ccccc2[nH]1)C1=C[C@H](c2ccc3c(c2)OCO3)C[C@H](OCCCCO)O1 | 79.4 |
| O=C(Cn1cc(C(=O)C(=O)N2CCOCC2)c2ccccc21)NCC1CCCO1 (stereo not given) | 1.28 |
| CCOC(=O)N1CCC(Nc2c(Nc3ccc(F)cc3)c(=O)c2=O)CC1 | 72.7 |
| O=C(NNC(=O)c1cc(-c2ccc(Cl)c(Cl)c2)nc2ccccc12)Nc1ccccc1 | 85.5 |
| O=C(NCc1nc2ccccc2[nH]1)C1=C[C@@H](c2csc3ccccc23)C[C@@H](OCCCCO)O1 | 89.2 |
| O=C(NCCc1nc2ccccc2[nH]1)c1ccc(Cl)cc1Cl | 94.9 |
| COc1cccc(NC(=O)CSc2nnc3c(n2)[nH]c2ccc(C)cc23)c1 | 94.2 |
| Brc1cnc2nc(SCc3nc4ccccc4[nH]3)[nH]c2c1 | 84.9 |
| Cc1cccc(C(=O)NCCc2nc3ccccc3n2CCOc2ccccc2)c1 | 0.31 |
| O=C(NNC(=O)c1ccc(-n2cncn2)c([N+](=O)[O-])c1)c1ccc(Cl)cc1 | 73 |
| Oc1c(Cl)cc(Cl)cc1CNc1nc2ccccc2[nH]1 | 98.7 |
| CC(=O)c1ccc(N2CCN(C(=O)CCCn3c(=O)[nH]c4ccc(Br)cc4c3=O)CC2)cc1 | 97 |
| CC(C)OCCCN1CC(=O)N2C(c3cccc([N+](=O)[O-])c3)c3[nH]c4ccccc4c3C[C@H]2C1=O (stereo not given in full) | 93.1 |
| COc1ccc(CCN(C(=S)Nc2ccccc2)C2CC(=O)N(c3ccc(Cl)cc3)C2=O)cc1 (stereo not given) | 99.4 |
| CC(C)(C)[C@@H]1C=C(C(=O)NCc2nc3ccccc3[nH]2)O[C@H](OCc2ccc(CO)cc2)C1 | 84.8 |
| O=C(CC=NOCc1ccc([N+](=O)[O-])cc1)Nc1ccc(Cl)cc1 | 86.5 |
| O=C(NCc1nc2ccccc2[nH]1)C1=C[C@@H](c2ccccc2)C[C@@H](OCc2ccc(CO)cc2)O1 | 94.3 |
| O=C1[C@@H]2Cc3c([nH]c4ccccc34)C(c3cccc([N+](=O)[O-])c3)N2C(=O)CN1CCCO (stereo not given in full) | 97.5 |

| SMILES | inhibition [%] |
| --- | --- |
| CC(=O)N(CCc1ccccc1)C1CC(=O)N(c2ccc(Cl)cc2)C1=O (stereo not given) | -17.1 |
| O=C(NCc1nc2ccccc2[nH]1)C1=C[C@@H](c2ccc(Br)cc2)C[C@@H](OCCCCO)O1 | 99.9 |
| COc1ccc(NC(=O)CSc2nnc3c4cc(C)ccc4n(C)c3n2)cc1 | -7.1 |
| CCCCn1c(CCNC(=O)c2ccc(F)cc2)nc2ccccc21 | 2.32 |
| COc1cccc(NC(=O)C2CC(=O)n3c(nc4ccccc43)N2)c1 (stereo not given) | 31.5 |
| COc1ccc(NC(=O)C2CC(=O)n3c(nc4ccccc43)N2)cc1 (stereo not given) | -13.4 |
| COc1ccc2[nH]c3nc(SCC(=O)Nc4ccc5c(c4)OCO5)nnc3c2c1 | 65.6 |
| O=C(NCCc1nc2ccccc2[nH]1)c1ccc(Cl)c(Cl)c1 | 97.5 |
| Cn1c(CCNC(=O)c2ccc(Cl)cc2)nc2ccccc21 | 3.39 |
| CCN(C(=O)Cn1cc(C(=O)C(=O)N2CCOCC2)c2ccccc21)c1ccccc1 | -23.7 |
| O=C(NCCc1nc2ccccc2[nH]1)c1c(F)cccc1F | 1.38 |
| CN(CC(=O)Nc1ccc(Cl)cc1)C(=O)c1ccc(-n2cncn2)c([N+](=O)[O-])c1 | 92.5 |
| O=C(CCC(=O)Nc1cccc([N+](=O)[O-])c1)NN=Cc1cccs1 | 74.3 |
| O=C(N/C(=C\c1cccnc1)c1nc2ccccc2[nH]1)c1cccc(Br)c1 | 71.7 |
| O=C(Cn1cc(C(=O)c2ccccc2)c2ccccc21)Nc1cccc(C(F)(F)F)c1 | 65.9 |
| CC(C)c1nc2ccc(C(=O)N(C)CCc3nc4ccc(F)cc4[nH]3)cc2o1 | -7.17 |
| CCc1ccc2[nH]c3nc(SCC(=O)NCc4cccc(OC)c4)nnc3c2c1 | 0.65 |
